Bioassay records from PubChem BioAssay.
A selection: hits, their analogues and other compounds. The true share with any hit is near 4.1%.
PolyA inh – polyadenylation inhibitors in yeast reporter cells, primary screen, luminescence, S. cerevisiae; S. cerevisiae SKY197-pL101 polyadenylation reporter, beta-gal luminescence; efflux-impaired pdr1/pdr3 knockout yeast; score 100 = 6 SD above DMSO; activity score, % at 12 µM; hit rate 0.02% among 300,000; AID 1875, 2009;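 active = lowest replicate activity score at least 50, where 100 means six control SD above control mean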;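 also: yeast exposed to compound for 9 h at 30 °C; higher score means more reporter readthrough which indicates perturbed polyadenylation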
DAX1 inh-1 – DAX1 (NR0B1) inhibitors, primary screen, cell-based, HEK293, Gal4-DAX1, luciferase luminescence | hit rate 0.99% among 340,000 | HEK293 Gal4-DAX1 luciferase reporter | inhibition, % at 6.75 µM | Nuclear receptor subfamily 0 group B member 1 (Homo sapiens), P51843;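 active = inhibition above the mean over all tested compounds plus 3 SD, cut at about 4.2% in these data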;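 also: 0% = DAX1-transfected cells with DMSO and 100% = empty-vector control cells with DMSO; inhibition shows as a rise in luminescence from relieved DAX1 repression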
Target sequence (P51843 207-470 limits assumed): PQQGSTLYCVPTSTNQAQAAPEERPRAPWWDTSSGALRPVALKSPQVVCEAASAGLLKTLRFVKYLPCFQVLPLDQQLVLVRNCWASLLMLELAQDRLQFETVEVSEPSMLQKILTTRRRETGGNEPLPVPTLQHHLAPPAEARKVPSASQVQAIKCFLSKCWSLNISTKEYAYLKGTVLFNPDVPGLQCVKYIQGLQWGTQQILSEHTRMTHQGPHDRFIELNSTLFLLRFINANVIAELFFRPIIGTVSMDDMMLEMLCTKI
hgDAF-12 ag – H. glycines DAF-12 receptor agonists, primary screen, cell-based, luminescence, HEK293, GAL4 fusion, UAS-luciferase; HEK293 GAL4-hgDAF12 UAS-luciferase reporter, agonist luminescence; normalized to butyrate control; Nuclear hormone receptor DAF-12 (Heterodera glycines), GAL4 fusion; activation, % at 6.8 µM; hit rate 1.8% among 370,000;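 active = activation above a cutoff set at the mean of all screened compounds plus 3 SD, cut at about 10% in these data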;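 also: 0% = DMSO wells and 100% = sodium butyrate wells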
ssDAF-12 act – S. stercoralis DAF-12 nuclear receptor activators, primary screen, cell-based, luminescence, HEK293, GRIP1 co-expression, lit1-tk-luc; Nuclear hormone receptor DAF-12 (Strongyloides stercoralis); HEK293 ssDAF-12/GRIP1 lit1-tk-luc reporter; % of 3 µM dafachronic acid response; activation, % at 6.8 µM; hit rate 1% among 370,000; AID 652126, 2013;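 active = activation above the mean over all tested compounds plus 3 SD, cut at about 0.9% in these data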;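 also: 0% = DMSO-only wells and 100% = 3 µM delta7-dafachronic acid wells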
DAX1 inh-2 – DAX1 (NR0B1) inhibitors on StAR promoter, primary screen, cell-based, luminescence, SF-1 (NR5A1), full-length DAX-1; HEK293T StAR-luciferase reporter, SF-1/DAX-1 repression relief; AID 652010, 2013; inhibition, % at 6.8 µM; hit rate 1.1% among 370,000;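 active = inhibition above the mean over all tested compounds plus 3 SD, cut at about 3.6% in these data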;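 also: 0% = DAX-1 cells with DMSO and 100% = cells lacking DAX-1 with DMSO; higher inhibition means more luminescence from relief of DAX-1 repression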
hcDAF12 agonist – H. contortus DAF-12 nuclear receptor activators, primary screen, cell-based, luminescence, HEK293, lit1-tk-luc reporter. HEK293 hcDAF-12 lit1-tk-luc reporter; 0% DMSO, 100% Δ7-dafachronic acid. activation, % at 6.8 µM. hit rate 1.4% among 370,000;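 active = activation above the mean of all tested compounds plus 3 SD, cut at about 5.5% in these data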;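 also: 100% = response to 3 µM Δ7-dafachronic acid high control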
LXRb hcDAF ctr – LXR agonists, Gal4 luciferase reporter, confirmation, counter-screen for hcDAF-12 agonist project, cell-based, luminescence, HEK293, H. contortus campaign; shares compounds with hcDAF12 agonist; HEK293 Gal4-LXR tk-luc reporter, 24 h; normalized: DMSO 0%, positive control 100%; activation, % at 6.8 µM; 3,400 tested, under 10 active;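 active = mean percent activation of the reporter above a cutoff set as the average over tested compounds plus their standard deviation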
Target sequence (P55055 whole entry, looked up, the tested form may be a part): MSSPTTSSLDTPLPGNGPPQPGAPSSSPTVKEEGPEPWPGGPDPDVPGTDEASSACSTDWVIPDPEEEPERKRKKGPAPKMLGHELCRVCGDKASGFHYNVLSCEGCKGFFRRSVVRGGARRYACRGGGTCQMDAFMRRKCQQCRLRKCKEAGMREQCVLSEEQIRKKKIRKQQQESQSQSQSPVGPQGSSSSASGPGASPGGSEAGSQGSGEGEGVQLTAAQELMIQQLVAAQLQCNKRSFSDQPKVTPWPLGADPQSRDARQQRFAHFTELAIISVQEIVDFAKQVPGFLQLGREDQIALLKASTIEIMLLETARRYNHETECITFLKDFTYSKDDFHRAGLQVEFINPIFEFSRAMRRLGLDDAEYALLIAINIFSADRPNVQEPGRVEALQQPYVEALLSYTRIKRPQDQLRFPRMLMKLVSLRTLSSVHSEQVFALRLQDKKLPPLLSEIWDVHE
hcDAF12 ag – H. contortus DAF-12 receptor agonists, confirmation, cell-based, luminescence, HEK293, lit1-tk-luc, triplicate; HEK293 hcDAF-12 lit1-tk-luc reporter; % of Δ7-dafachronic acid response; hit rate 61% among 3,400; activation, % at 6.8 µM; shares compounds with hcDAF12 agonist;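 active = mean activation across triplicate tests above the threshold derived from the earlier primary screen, cut at about 5.5% in these data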;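 also: 0% = DMSO only wells and 100% = 3 µM Δ7-dafachronic acid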
An asterisk follows results filed as active; x = not tested or not shown; ! = a repeat was not active.

SMILES | PolyA inh | DAX1 inh-1 | hgDAF-12 ag | ssDAF-12 act | DAX1 inh-2 | hcDAF12 agonist | LXRb hcDAF ctr | hcDAF12 ag
Cc1cccc(-c2nnc(SCC(=O)N3CCOCC3)o2)c1 | 7.6 | 3.4 | 7.2 | -0.2 | 0.8 | 6.8* | 0.0 | 3.4
CCc1ccc(NC(=O)c2cc(-c3cccs3)on2)cc1 | 1.4 | 1.6 | 8.3 | -0.1 | 0.7 | -1.1 | x | x
O=C1NC(c2cccc(OCc3ccccc3)c2)Nc2ccccc21 (centres undefined) | x | -2.8 | -1.6 | -0.5 | 0.9 | 0.2 | x | x
CCN(CC)c1ccc(/C=N/N2C(=O)c3ccccc3C2=O)c(O)c1 | 4.0 | 0.4 | 2.0 | -1.2 | 0.1 | 6.6* | -0.1 | 1.1
CC1(C)CC(=O)N(CC(=O)N2CCN(c3cccc(Cl)c3Cl)CC2)c2ccccc2S1(=O)=O | x | x | -2.2 | -1.1 | -0.6 | -3.6 | x | x
COC(=O)c1[nH]c2ccccc2c1CN1CCOCC1 | 26.1 | -1.4 | 2.4 | -0.5 | 0.3 | 7.5* | -0.2 | 2.2
Cn1c(O)c(N=NC(=O)Cn2ccc(C(F)(F)F)n2)c2ccccc21 | -0.5 | -1.5 | 1.9 | -0.8 | -0.1 | 9.1* | -0.2 | 0.3
Cc1ccc2[nH]c(-c3ccccc3)cc(=O)c2c1 | 3.8 | 1.0 | 4.6 | 3.5* | 2.7 | 12.9* | 0.8 | 4.8
COc1ccc(-c2nc3ccccc3c(=O)n2CCOc2ccccc2C)cc1 | -15.7 | 6.9* | 2.6 | 0.0 | -0.2 | 6.6* | -0.3 | 1.6
CN(C)CCCNc1c2c(nc3ccccc13)CCC2 | 3.2 | -0.2 | 1.5 | -0.8 | 1.0 | 7.0* | 0.0 | 5.0
O=C(NC1CCCCCC1)c1ccc(N2CCCC2=O)cc1 | -14.6 | 2.4 | 11.2* | -0.4 | 2.3 | 6.7* | 0.3 | 2.5
C[C@@H]1[C@@H](c2ccccc2)OC(O)([C@H](Cc2ccccc2)NC(=O)OC(C)(C)C)CN1C (some centres undefined) | x | x | 1.8 | -1.9 | x | -1.1 | x | x
S=C(c1ccc(-c2cc(Cl)ccc2Cl)o1)N1CCOCC1 | -0.3 | 0.6 | 0.7 | -1.2 | 0.3 | -1.9 | x | x
CC1CCc2sc(C(=O)NCc3ccc(F)cc3)cc2C1 (centres undefined) | -12.4 | 0.4 | 1.4 | -1.3 | 0.0 | 0.5 | x | x
COc1cc(CC(=O)N2CCN(S(=O)(=O)c3ccc(C)cc3)CC2)cc(OC)c1OC | x | 1.4 | -1.0 | -1.1 | 0.4 | -0.1 | x | x
COC(=O)c1cc2c(c3c4cc(OC)ccc4n(S(=O)(=O)c4cccc(C)c4)c13)C(=O)N(C)C2 | x | x | -0.5 | -1.2 | -0.7 | -0.2 | x | x
COc1cc(NC(=O)c2ccc3c(c2)OCO3)c2ncccc2c1 | 8.0 | -0.8 | 3.2 | -0.3 | -0.5 | 1.7 | x | x
FC(F)(F)c1nc2cc3nc4ccccc4[nH]c3cc2n1 | 8.3 | 2.8 | 1.5 | -0.4 | -0.1 | 7.6* | 0.6 | 3.9
c1cncc(Nc2nc(-c3cccnc3)cs2)c1 | 2.9 | 1.5 | 6.9 | -1.1 | -0.9 | 7.2* | -0.1 | 2.2
CCC(C)c1ccccc1NC(=O)CN(C)CCOc1ccc(Cl)cc1 (centres undefined) | 1.8 | 0.2 | 0.7 | -1.4 | -0.4 | 9.2* | -0.5 | -0.2
Cc1cc(C)n(CCC(=O)N2CCc3ccccc32)n1 | 16.9 | 0.7 | -1.1 | 0.3 | 0.1 | 6.9* | -0.2 | 4.0
Cc1ccc2cn[nH]c2c1N | -0.1 | -0.3 | 3.2 | 0.7 | -0.6 | 6.9* | -0.2 | 4.1
O=C(O)Cc1ccc(N=Nc2c(O)c(C(=O)O)cc3ccccc23)cc1 | -6.5 | 0.7 | 10.1 | -0.1 | 0.4 | 6.8* | -0.4 | 0.6
COCc1ccccc1C1=CC(=O)C[C@H](c2ccc(OC)cc2)C1 | x | -0.2 | 1.5 | -1.5 | -0.1 | -0.9 | x | x
c1ccc(N2CCN(Cc3ccc4c(c3)OCO4)CC2)nc1 | -13.5 | x | -1.2 | -0.3 | -0.4 | 2.9 | x | x
SMILES | PolyA inh | DAX1 inh-1 | hgDAF-12 ag | ssDAF-12 act | DAX1 inh-2 | hcDAF12 agonist | LXRb hcDAF ctr | hcDAF12 ag
Cc1cc(NC(=O)Cc2cn(C)c3ccccc23)ccc1Oc1cccnc1 | x | x | -1.8 | -1.5 | -0.6 | -1.8 | x | x
CN(C)[C@@H]1CCN(c2ccc3c(c2)OCCCN(C2CC2)S3(=O)=O)C1 | x | x | 0.8 | -1.3 | -0.7 | 0.9 | x | x
C=CCn1c(SCC(=O)Nc2ccccc2OCC)nnc1-c1ccc(C(C)(C)C)cc1 | x | x | -1.6 | -1.5 | -0.3 | -0.3 | x | x
Clc1ccccc1-c1nc(-c2ccncc2)no1 | 16.8 | 1.8 | 9.7 | -0.7 | 1.1 | 7.2*! | 1.6 | 5.0
Cc1ccc(N2C(=O)c3ccccc3C2O)nc1 (centres undefined) | 15.0 | x | x | x | x | x | x | x
Cc1ccc2sc(NC(=O)CSc3nc(C)cc(C)c3C#N)nc2c1 | 4.9 | 0.7 | 11.9* | 0.9* | 4.0* | 10.7* | 1.4 | 10.5*
CCCCCCCCN1C(=O)[C@@H](CC(=O)NCC2CCCCC2)C[C@@]2(C(=O)OC)C1=C[C@H](COCc1ccccc1)O[C@@H]2C | x | x | 1.8 | 0.2 | 0.2 | 2.7 | x | x
CN(C)c1ccc(P(=O)(Nc2ccc([N+](=O)[O-])cc2)N2CCOCC2)c(NC(=O)c2cccs2)c1 (centres undefined) | -13.5 | 1.1 | 3.3 | 0.5 | -0.3 | 8.0* | 0.0 | 4.5
Cc1ccc(C(=O)CC(SCC(=O)O)c2ccc([N+](=O)[O-])cc2)cc1 (centres undefined) | -6.8 | -1.9 | 0.8 | -1.0 | 0.6 | 0.7 | x | x
CSc1ccccc1NC(=O)Nc1ccccc1 | -7.5 | -0.9 | 3.0 | -1.4 | 0.4 | -0.3 | x | x
CCCn1c2ccc(C)cc2c2nnc(SCCN3CCCCC3)nc21 | 1.1 | 0.2 | 0.1 | 0.5 | 0.7 | 9.3* | -0.1 | 4.7
O=C(CN1CCN(Cc2ccccc2)CC1)N/N=C\c1ccccc1[N+](=O)[O-] | x | x | -1.9 | -0.4 | 0.1 | 0.5 | x | x
Cc1cc(C)cc(OCC(=O)N(Cc2ccccc2)C2CCS(=O)(=O)C2)c1 (centres undefined) | 1.2 | -0.3 | -2.1 | -1.1 | -0.2 | 0.2 | x | x
CCOC(=O)c1c(C)oc2c1c1c(c3ccccc32)OCN(CCCC(=O)O)C1 | -9.4 | 5.0* | 7.5 | 1.2* | 1.7 | 8.9* | 0.8 | 11.8*
